From PubChem BioAssay (Tox21) come the findings set out here.

Experiment [1] in a line: qHTS assay to identify small molecule antagonists of the thyroid receptor (TR) signaling pathway (AID 743065). Also: nearly all actives have a fitted effect of over 55% in size. Also: potency is read from the fitted curve at half-maximal effect. The method in brief: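 GH3.TRE-Luc rat pituitary cells carrying two TR response elements driving luciferase were plated for 4 h, given compound plus 1 nM T3 (final), and incubated 23.5 h at 37 C. ONE-Glo luminescence measured reporter inhibition; CellTiter-Fluor fluorescence tracked cytotoxicity.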

For experiment [2], the system named is thyroid hormone receptor (rat, GH3 cells). Description: qHTS assay to identify small molecule agonists of the thyroid receptor (TR) signaling pathway (AID 743066; calls by dose curve; also: potency is read from the fitted curve at half-maximal effect).
Experiment [3] in a line: qHTS assay to identify small molecule antagonists of the estrogen receptor alpha (ER-alpha) signaling pathway - cell viability counter screen (AID 743074; calls by dose curve;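 also: HEK293 cells carrying ER-alpha-UAS-bla reporter stimulated with 17beta-estradiol; nearly all actives have a fitted effect of over 45% in size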).
Experiment [4] can be described thus: qHTS assay to identify small molecule antagonists of the estrogen receptor alpha (ER-alpha) signaling pathway using the BG1 cell line - cell viability counter screen (AID 743081).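 Also: compound given together with 17beta-estradiol as the ER stimulus; nearly all actives have a fitted effect of over 45% in size.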
Experiment [5] deals with Aromatase (Homo sapiens) (UniProt P11511). Description: qHTS assay to identify aromatase inhibitors (AID 743083). Also: nearly all actives have a fitted effect of over 55% in size.
A short description of experiment [6]: qHTS assay to identify aromatase inhibitors - cell viability counter screen (AID 743084).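 Also: cells stimulated with testosterone during compound exposure; nearly all actives have a fitted effect of over 55% in size.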
Experiment [7] has as its target Estrogen receptor (Homo sapiens) (UniProt P03372). Description: qHTS assay to identify small molecule agonists of the estrogen receptor alpha (ER-alpha) signaling pathway (AID 743075; calls by dose curve;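 also: HEK293 GripTite cells with ER-alpha and UAS-driven beta-lactamase reporter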; also: potency is read from the fitted curve at half-maximal effect).
Experiment [8] has the same target. The experiment can be described thus: qHTS assay to identify small molecule agonists of the estrogen receptor alpha (ER-alpha) signaling pathway using the BG1 cell line (AID 743079). Also: potency is read from the fitted curve at half-maximal effect. As to all read-outs here: nearly all actives have a fitted effect of over 20% in size. As to conditions: BG1Luc4E2 cells, ERE-luciferase agonist, 22 h; for activation: at 70.3 µM (top of the series).
Experiment [9] is described as follows: qHTS assay to identify small molecule antagonists of the estrogen receptor alpha (ER-alpha) signaling pathway using the BG1 cell line (AID 743080; calls by dose curve;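 also: BG1 cells stimulated with 17beta-estradiol alongside compound; nearly all actives have a fitted effect of over 25% in size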; also: potency is read from the fitted curve at half-maximal effect). A digest of the protocol: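 BG1-Luc-4E2 cells (endogenous full-length ER-alpha, 4xERE luciferase) hormone-starved 5 days in charcoal-stripped FBS, plated 4,000/well for 24 h, then compound plus 17beta-estradiol for 21.5 h at 37 C; ONE-Glo luminescence read.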

Experiment [10] has as its target Estrogen receptor (Homo sapiens) (UniProt P03372). The experiment can be described thus: qHTS assay to identify small molecule antagonists of the estrogen receptor alpha (ER-alpha) signaling pathway (AID 743069; active = well fitted curve in the direction sought with a large enough effect in the signal ratio in the repeat runs, not every such curve was filed as active; inconclusive = weak or mixed curves, or effect the other way; inactive = no such curve, though single readings can be large or run the other way; the % refers to the signal ratio). A digest of the protocol: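 A 17beta-estradiol challenge was applied right after compound transfer to ER-alpha-UAS-bla HEK293 cells previously kept in charcoal-stripped serum. Plates stood 18 hr at 37C and 5% CO2; fluorescence was read following 2 hr FRET substrate loading at room temperature.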

The structures appear in SMILES notation. A number with no mark means an inactive call. Calls of active or inactive are those of the source. Unless noted, calls follow the shape of the dose curve; as a rule, active = well fitted curve in the direction sought with a large enough effect in the repeat runs; inconclusive = weak or mixed curves; inactive = no such curve, though single readings can be large; an effect the other way counts as inactive or inconclusive.
% is scaled to controls: 0 for no effect and ±100 for the full control effect.

Sequence of Aromatase (Homo sapiens) (P11511 whole entry, looked up): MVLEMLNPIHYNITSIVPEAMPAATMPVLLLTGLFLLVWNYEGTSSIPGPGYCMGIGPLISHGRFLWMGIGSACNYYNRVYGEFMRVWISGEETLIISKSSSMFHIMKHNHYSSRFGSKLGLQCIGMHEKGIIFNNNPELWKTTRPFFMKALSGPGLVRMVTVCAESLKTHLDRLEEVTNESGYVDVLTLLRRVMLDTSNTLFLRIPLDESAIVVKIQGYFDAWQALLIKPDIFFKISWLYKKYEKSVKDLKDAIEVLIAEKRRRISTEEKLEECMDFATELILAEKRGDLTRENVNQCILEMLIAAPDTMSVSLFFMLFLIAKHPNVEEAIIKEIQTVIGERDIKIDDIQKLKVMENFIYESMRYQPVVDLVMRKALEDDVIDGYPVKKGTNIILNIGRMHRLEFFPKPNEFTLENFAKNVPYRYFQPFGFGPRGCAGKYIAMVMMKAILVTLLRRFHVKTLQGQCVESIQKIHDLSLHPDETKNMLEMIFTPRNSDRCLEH
Sequence of Estrogen receptor (Homo sapiens) (P03372 whole entry, looked up): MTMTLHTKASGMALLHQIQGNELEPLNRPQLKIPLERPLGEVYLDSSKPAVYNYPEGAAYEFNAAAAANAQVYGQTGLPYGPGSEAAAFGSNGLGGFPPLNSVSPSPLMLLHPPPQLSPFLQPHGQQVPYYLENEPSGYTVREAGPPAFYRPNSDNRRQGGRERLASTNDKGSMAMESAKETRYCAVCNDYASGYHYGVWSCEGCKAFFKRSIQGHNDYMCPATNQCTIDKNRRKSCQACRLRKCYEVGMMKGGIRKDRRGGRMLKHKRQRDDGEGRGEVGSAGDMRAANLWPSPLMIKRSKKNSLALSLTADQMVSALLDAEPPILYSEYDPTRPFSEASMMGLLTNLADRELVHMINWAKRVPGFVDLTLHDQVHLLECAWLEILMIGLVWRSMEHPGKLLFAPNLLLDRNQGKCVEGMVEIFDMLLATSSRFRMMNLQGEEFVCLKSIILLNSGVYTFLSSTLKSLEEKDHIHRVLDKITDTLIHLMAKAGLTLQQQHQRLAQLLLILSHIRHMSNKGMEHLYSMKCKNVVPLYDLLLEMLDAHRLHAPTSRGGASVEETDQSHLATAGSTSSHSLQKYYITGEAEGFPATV

In the case of `C[C@]12CC[C@H]3[C@@H](CC=C4C[C@@H](O)CC[C@@]43C)[C@@H]1CC[C@@H]2O`, the Potency entry in experiment [1], in experiment [2], in experiment [4], in experiment [5] and in [6] was “inactive” in each case. Also, the result in experiment [3] was inactive.
On to `Cc1cnc[nH]1`, for which the Potency result in experiment [1], in experiment [2], in experiment [4], in experiment [5] and in experiment [6] was “inactive” in each case. For the same molecule, in [3], the molecule was classed as inactive.
On to `COC(=O)C(C)Oc1ccc(Oc2ccc(Cl)cc2Cl)cc1` (configuration not stated), for which the Potency result in [1], in experiment [2], in experiment [4], in experiment [5] and in experiment [6] was “inactive” each time. Besides, the molecule was called inactive in [3].
For `O=[N+]([O-])c1cccc2c([N+](=O)[O-])cccc12`, the Potency entry in experiment [1], in [2], in [4], in experiment [5] and in experiment [6] was “inactive” in each case. Moreover, in experiment [3], the molecule was classed as inactive.
Regarding `CCOP(=O)(OCC)OP(=O)(OCC)OCC`, the Potency entry in experiment [1], in experiment [2], in experiment [4], in experiment [5] and in experiment [6] was “inactive” each time. The result in experiment [3] was inactive.
On to `CNC(=O)Oc1cccc(C(C)C)c1`, for which the Potency entry in [1], in [2], in experiment [4], in [5] and in experiment [6] was “inactive” in each case. Also, the molecule was called inactive in experiment [3].
In the case of `COc1cc(OC)nc(Oc2cccc(Oc3nc(OC)cc(OC)n3)c2C(=O)O)n1`, the Potency entry in [1], in experiment [2], in [4], in experiment [5] and in [6] was “inactive” in each case. In addition, in experiment [3], the result was inactive.
Turning to `O=C(Nc1ccccc1)N(Cc1ccc(Cl)cc1)C1CCCC1`, the Potency in [1] is 21.7 µM (active). Moreover, the Potency result in experiment [2], in [4], in experiment [5] and in experiment [6] was “inactive” in each case. For the same molecule, the outcome in [3] was inactive.
`CNCC(=O)c1ccc(O)c(O)c1`: the Potency entry in experiment [1], in [2], in experiment [7], in experiment [9], in experiment [5] and in experiment [6] was “inactive” in each case. For the same molecule, the activation in experiment [8] was -0.0937%.
For the molecule `CSc1ccc(C(=O)C(C)(C)N2CCOCC2)cc1`, the Potency result in [1], in [2], in experiment [9], in experiment [4], in experiment [5] and in experiment [6] was “inactive” each time. The Potency in [7] was 61.6 µM [inconclusive] (active); in experiment [8], 3.44 µM (active).
For the molecule `CCOC(=O)N(C)C(=O)CSP(=S)(OCC)OCC`, the Potency entry in [1], in experiment [2], in experiment [4] and in experiment [6] was “inactive” each time. Moreover, in experiment [3], the outcome was inactive.
As for `CCN(CC)CCOC(=O)C(C)(c1ccccc1)c1ccccc1`, in [1], the Potency was 26.6 µM (active). The Potency result in experiment [2], in [5] and in experiment [6] was “inactive” in each case. Further, the result in [3] was inactive.
Turning to `CC(C)COP(=O)(OCC(C)C)OCC(C)C`, the Potency result in experiment [1], in experiment [2], in [4] and in experiment [6] was “inactive” throughout. Besides, the outcome in [3] was inactive.
As to `COC(C)(C)C`, the Potency result in [1], in experiment [2], in [4], in experiment [5] and in experiment [6] was “inactive” throughout. In [3], the molecule was classed as inactive.
Take `CCC#N`: the Potency entry in experiment [1], in [2] and in experiment [4] was “inactive” throughout.
Regarding `CCS(=O)(=O)CCSP(=O)(OC)OC`, the Potency result in experiment [1], in [2], in [4], in [5] and in [6] was “inactive” each time. For the same molecule, the result in [3] was inactive.
As to `CN/C(=N\[N+](=O)[O-])NCC1CCOC1` (configuration not stated), the Potency entry in [1], in [2], in experiment [4], in [5] and in experiment [6] was “inactive” in each case. Besides, in [3], the result was inactive.
Regarding `O=NN1CCCCC1`, the Potency entry in experiment [1], in [2], in experiment [4], in [5] and in [6] was “inactive” each time. In experiment [3], the call was inactive.
On to `CCCSC(=O)N(CCC)CCC`, for which the Potency result in experiment [1], in [2], in experiment [4], in [5] and in experiment [6] was “inactive” in each case. In experiment [3], the molecule was called inactive.
Consider `CC(COc1ccc(Oc2ccccc2)cc1)Oc1ccccn1` (configuration not stated), for which the Potency result in [1], in [2], in experiment [4], in experiment [5] and in experiment [6] was “inactive” in each case. The result in [3] was inactive.
Consider `CNC(=O)O/N=C(\C)SC`, for which the Potency entry in experiment [1], in [2], in experiment [4], in [5] and in experiment [6] was “inactive” throughout.
`[As]#[In]`: the Potency entry in experiment [1], in experiment [2], in experiment [4], in experiment [5] and in experiment [6] was “inactive” in each case. In experiment [3], the result was inactive.
As to `CC1(C)COP(Oc2ccccc2)OC1`, the Potency result in [1], in experiment [4], in [5] and in experiment [6] was “inactive” throughout. Besides, the Potency in [2] was 54.5 µM (active). Also, in experiment [3], the molecule was classed as inactive.
As for `CNC(=O)N(C)c1nc2ccccc2s1`, the Potency entry in experiment [1], in [2], in [4], in [5] and in [6] was “inactive” throughout.
With `CCc1cc2c(s1)-n1c(C)nnc1CN=C2c1ccccc1Cl`, the Potency entry in [2], in experiment [7], in [5] and in experiment [6] was “inactive” in each case. In addition, in experiment [3], the result was inactive. Further, the Potency in [9] was 11.9 µM (active).
Regarding `CCCSP(=S)(OCC)Oc1ccc(Cl)cc1Cl` (configuration not stated), the Potency entry in experiment [2], in experiment [9], in experiment [4], in experiment [5] and in experiment [6] was “inactive” each time. The call in experiment [3] was inactive. In addition, the Potency in [8] is 38.6 µM (active).
As for `O=c1oc2ccccc2c(O)c1C1CCCc2ccccc21` (configuration not stated), the Potency result in experiment [2], in experiment [10], in experiment [7], in experiment [9], in experiment [4] and in [5] was “inactive” throughout. Moreover, in [6], the Potency entry is “inactive”. Moreover, in experiment [3], the molecule was called inactive. Further, the activation in [8] is -13.4%.
As to `COC(=O)c1c(C(F)F)nc(C(F)(F)F)c(C2=NCCS2)c1CC(C)C`, the Potency entry in [2], in experiment [10], in experiment [7], in [9], in experiment [4] and in [5] was “inactive” in each case. For the same molecule, the Potency result in experiment [6] is “inactive”. In experiment [3], the result was inactive. In addition, the activation in [8] was 0.436%.
Turning to `OC(c1ccccc1)(c1ccccc1)C1CCNCC1`, the Potency result in experiment [2], in experiment [4], in experiment [5] and in experiment [6] was “inactive” each time. Besides, the molecule was classed as inactive in [3].
In the case of `CC(CCc1ccccc1)NC(C)C(O)c1ccc(O)cc1` (configuration not stated), the Potency entry in [2], in [10], in experiment [7], in [9], in experiment [4] and in experiment [5] was “inactive” throughout. Besides, the Potency entry in experiment [6] was “inactive”. Further, the outcome in experiment [3] was inactive. Further, the activation in experiment [8] was -7.77%.
Regarding `CC(=O)CCc1ccc2c(c1)OCO2`, the Potency entry in experiment [10], in experiment [7], in experiment [9], in experiment [4], in experiment [5] and in [6] was “inactive” each time. Moreover, the result in experiment [3] was inactive. Also, in experiment [8], the activation is 24.9%.
